This is a sample that favours compounds with a hit; in the whole collection about 2.3% have one here.
A549 viability: A549 cytotoxicity, counter-screen for Nrf2 inhibitors; A549 ARE-Fluc cells, CellTiter-Fluor viability, 18-24 h; Potency, µM (highest dose often 46 µM), without a hit: top-dose activity change, negative = cytotoxicity, hits mostly inhibitors; 390,000 compounds, 0.16% hits; AID 504648; further: potency means the concentration at half of the fitted maximal effect; on the % scale 0 is the no-effect control and ±100 the full control effect
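Cytotoxicity counterscreen: CellTiter-Fluor fluorescence was measured in A549 ARE_Fluc cells after 18-24 h of compound exposure in a concentration series. The subsequent BugLite luminescent read reports ARE-luciferase activity.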
Nrf2 inh: blocks Nrf2 signaling. A549 ARE-Fluc reporter, luciferase luminescence, 18-24 h. Potency, µM (highest dose often 46 µM), without a hit: at the top dose activity change, negative = inhibition, usual class: inhibitors. 360,000 compounds, 2.1% hits. AID 504444; further: potency means the concentration at half of the fitted maximal effect; on the % scale 0 is the no-effect control and ±100 the full control effect; nearly all actives have a fitted effect of over 60% in size
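Nrf2 function is reported as luminescence of an ARE-controlled luciferase in A549 cells. Compounds were tested at several concentrations, and a CellTiter-Fluor read on the same wells flagged cytotoxicity.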
Nrf2 ARE act: activators of Nrf2 (ARE) signaling. AREc32 ARE-luciferase reporter (MCF7-derived line), luminescence, 24 h. 410,000 compounds, 0.31% hits. Potency, µM (series often up to 46.1 µM), for the others: at the top dose activation, actives largely listed as activators; further: potency means the concentration at half of the fitted maximal effect; % of control where 0% means no effect; nearly all actives have a fitted effect of over 65% in size
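Quantitative high-throughput format: AREc32 reporter cells, 1000 per well, received compound by pin transfer and were incubated 24 hr at 37 deg C, 5% CO2, before Steady-Glo luminescence detection.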
IL2 activator: IL-2 activation; IL-2 activation reporter assay, cell-based qHTS; stimulated with anti-CD3/CD4/CD28 beads; in transgenic mouse T cells; activation, % (series mostly up to about 46 µM); 360,000 compounds, 0.065% hits; in the data active means activation above about 50%; inconclusive means mostly about 30% to 49%; further: 0% is about no effect
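Readout: EGFP and DsRed signals by fluorescent plate cytometry. Unstimulated transgenic mouse T cells received compound 60 min before antibody-bead stimulation, then incubated 18 h at 37 degrees C.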
Numbers without * were called inactive; ? = inconclusive; . = not tested or not shown; [ ] = another dose, or the depositor's remark. Unless noted, the call rests on the fitted dose curve; in most records, active means well fitted curve in the direction sought with a large enough effect; inconclusive means small, poorly fitted or top-dose-only effect, or another doubt; inactive means no such curve, though single readings can be large; an effect the other way counts as inactive or inconclusive.

SMILES	A549 viability	Nrf2 inh	Nrf2 ARE act	IL2 activator
Cc1ccc(NC(=O)Cn2c(=O)n(Cc3ccco3)c(=O)c3sc4ccccc4c32)c(C)c1	-1.2%	-0.7%	0.2%	.
Cc1cc(N/C=C/C(=O)c2ccccc2)ccc1Br	-3.7%	?	5.62µM*	-0.3
COC(=O)c1ccc2nc(C)cc(Nc3cccc(Cl)c3C)c2c1	6.4%	?	7.6%	.
COc1cccc(-c2csc(N3CCN(C(=S)Nc4ccccc4Cl)CC3)n2)c1	-11.2%	?	2.6%	-1.3
CC1CCN(CC2C(=O)O[C@@H]3C[C@@]4(C)CCC[C@H](C)C4=C[C@H]23)CC(C)(C)C1 (some centres not stated)	-0.1%	-9.3%	8.91µM*	0.1
Cc1cccc(N2CCN(S(=O)(=O)c3cc(-c4cc(C)no4)ccc3C)CC2C)c1 (configuration not stated)	-11.8%	7.31µM*	-0.1%	-1.8
COc1ccc2nc3c(cc2c1)c(NC(=O)c1cccs1)nn3CC(C)C	-4.0%	.	8.1%	0.4
COC(=O)c1sccc1NC(=O)c1cccc(OC)c1	3.1%	13.6%	6.31µM*	-1.1
O=C(O)c1cccc(CSc2nnc(-c3ccc(Cl)cc3)o2)c1	-0.9%	9.2µM*	-2.0%	1.4
Cc1cc(N2CCN(C/C=C/c3ccccc3)CC2)n2ncnc2n1	-6.3%	?	2.9%	-1.5
CCN(CC)/[N+]([O-])=N/Oc1cc(O/N=[N+](\[O-])N(C)C)c([N+](=O)[O-])cc1[N+](=O)[O-]	-25.4%	19.0%	.	.
CC(=O)c1ccc(NC(=O)c2cc(S(=O)(=O)N3CCOCC3)ccc2C)cc1	0.9%	15.4%	0.2%	-1.3
CN(C(=O)c1ccc(NC(=O)Cc2ccc(NC(=O)C3CCCN(C(=O)CCc4ccccc4)C3)cc2)cc1)C1CC1 (configuration not stated)	-11.0%	11.6µM*	3.7%	-0.7
O=C1C(N2CCOCC2)=C(n2nnc3ccccc32)C(=O)c2ccccc21	23.1µM*	23.1µM*	-1.5%	-0.1
Cc1csc(NC(=O)c2ccc(Cn3nc(C)c(Br)c3C)o2)n1	-16.2%	18.4µM*	0.8%	-2.1
O=C(OCn1ncc(Cl)c(Cl)c1=O)c1ccc(C(F)(F)F)cc1	-15.6%	2.7%	10µM*	-4.7
CC(=O)n1c2ccccc2c2ccccc21	2.0%	6.9%	-0.7%	2.4
Cc1cc(C)cc(N(C(=O)c2cc3ccccc3oc2=O)C2C=CS(=O)(=O)C2)c1 (configuration not stated)	3.6%	-5.0%	14.1µM*	-1.9
O=C(Nc1ccccc1C(=O)Nc1nnc(C(F)(F)F)s1)c1ccccc1Cl	16.4µM*	6.51µM*	2.1%	-5.4
CC(C)(C)OC(=O)NCCc1nnc(SCc2ccccc2Cl)o1	.	25.9µM*	2.4%	-0.8
Cc1ccc(Cn2c(=N)c(S(=O)(=O)c3ccc(Br)cc3)cc3c(=O)n4ccccc4nc32)cc1	-8.4%	-30.7%	-0.9%	95.0*
CCCCC[n+]1ccn(C2=C([O-])c3ccccc3C(=O)/C2=N\S(=O)(=O)c2ccccc2)c1	?	?	-1.6%	-2.2
O=c1cc(-c2ccc(F)cc2)nc(SCc2nc(-c3ccc(Cl)cc3)no2)[nH]1	4.0%	.	-1.2%	.
Cc1cccc(N2CCN(C(=O)C3CCN(c4ncnc5c4nc4n5CCCCC4)CC3)CC2)c1C	?	20.6µM*	-0.4%	-1.0
CCN(CC)c1ccc(N=Nc2ncn[nH]2)cc1	?	?	-0.2%	0.3
SMILES	A549 viability	Nrf2 inh	Nrf2 ARE act	IL2 activator
CCN(CC)S(=O)(=O)c1ccc(C(=O)Nc2cccc(C)c2)cc1	-25.9%	?	2.5%	-0.9
N#Cc1ccc(N2CCN(S(=O)(=O)c3ccc4c(c3)CC(=O)N4)CC2)cc1	14.5%	6.6%	.	.
COc1ccc(Cc2nc3ccccc3n2Cc2ccccc2F)cc1	-4.7%	18.4µM*	4.6%	.
Cc1ccccc1OCC(=O)NCC(=O)OCC(=O)c1ccc(F)cc1	-0.3%	-20.4%	.	.
CN(Cc1ccco1)C(=O)c1cccc(S(=O)(=O)N2CCN(Cc3ccccc3)CC2)c1	.	.	-0.8%	-0.4
CCCn1c(=O)c(C(=O)NCC2CCCO2)c(O)c2ccccc21 (configuration not stated)	-1.1%	-8.3%	-0.4%	-1.8
Cc1nn(S(=O)(=O)c2ccc(C(C)(C)C)cc2)c(C)c1S(=O)(=O)N1CCC(C)CC1	11.2%	.	-0.4%	.
COc1cc(C(=O)Nc2ccc3oc(-c4ccccc4)nc3c2)cc(OC)c1OC	?	20.6µM*	-2.5%	.

Screening data as filed in PubChem.
